Results on 27 compounds are retold here after PubChem BioAssay (Tox21).

The nature of experiment [1]: qHTS assay to identify small molecule antagonists of the progesterone receptor (PR) signaling pathway - cell viability counter screen (AID 1346798). Further: nearly all actives have a fitted effect of over 50% in size. Further: potency means the concentration at half of the fitted maximal effect. Summed up: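 ATP content as viability readout: CellTiter-Glo luminescence, 30 min room temperature, in PR-UAS-bla HEK293T cells after 16 hr compound/R5020 treatment at 37C and 5% CO2.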
For orientation: qHTS replaces the single test concentration by a dilution series.

Experiment [2] can be described thus: qHTS assay to identify small molecule agonists of the progesterone receptor (PR) signaling pathway - cell viability counter screen (AID 1346799; calls by dose curve; further: nearly all actives have a fitted effect of over 45% in size; further: potency means the concentration at half of the fitted maximal effect). Summed up: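 Cytotoxicity in PR-bla HEK293T cells: 16 h compound, 37C; CellTiter-Glo added post-FRET read; luminescence after 30 min RT.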
Experiment [3] is described as follows: qHTS assay to identify small molecule antagonists of the TGF-beta/Smad signaling pathway - cell viability counter screen (AID 1346824). Further: nearly all actives have a fitted effect of over 50% in size. The gist of the method:
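Cytotoxicity counter-screen run in the same wells as the beta-lactamase Smad reporter read: CellTiter-Glo luminescence after 30 min at room temperature. HEK 293T SBE-bla cells had 5 hr compound exposure at 37 C with TGF-beta1 (0.25 ng/mL stock).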

Experiment [4] is described as follows: qHTS assay to identify small molecule agonists of the TGF-beta/Smad signaling pathway - cell viability counter screen (AID 1346829). Further: top concentration of the series differs between compounds; nearly all actives have a fitted effect of over 45% in size. The gist of the method:
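In parallel with the Smad reporter read, viability of HEK 293T cells stably carrying SBE-bla is quantified by ATP luminescence following 5 hr compound treatment.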

The nature of experiment [5]: qHTS assay to identify small molecule agonists of the TGF-beta/Smad signaling pathway (AID 1346859; active means well fitted activation curve with a large enough effect in the signal ratio in the repeat runs, not every such curve was filed as active; the % refers to the signal ratio; further: series mostly up to about 77 µM). Summed up: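 Stable Smad binding element-beta-lactamase HEK 293T cells; 5 hr compound exposure at 37 C under 5% CO2; 2 hr room-temperature substrate step; fluorescence excited at 405 nm, collected at 460 nm and 530 nm.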
The target of experiment [6] is Thyrotropin-releasing hormone receptor (Homo sapiens) (UniProt P34981). The experiment in a line: qHTS assay to identify small molecule antagonists of the thyrotropin-releasing hormone receptor (TRHR) signaling pathway (AID 1346877; active means well fitted inhibition curve with a large enough effect in the repeat runs, not every such curve was filed as active; further: series mostly up to about 51 µM). The gist of the method:
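Antagonism is measured as suppression of the calcium response to 1 nM TRH in TRHR-HEK293 cells that have been dye-loaded for 2 h at 37 °C after overnight plating. Each compound is tested at 15 concentrations in triplicate.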

Experiment [7] has the same target. The experiment in a line: qHTS assay to identify small molecule agonists of the thyrotropin-releasing hormone receptor (TRHR) signaling pathway (AID 1346891; calls by dose curve;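 further: HEK293 cells expressing TRHR with calcium dye readout; series mostly up to about 58 µM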). The gist of the method: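 In 1536-format, 1500 TRHR-Hek293 cells per well grew 18 h, took up calcium dye for 2 h at 37 °C, received compound, and were read kinetically; 15-point titrations, triplicates.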

Experiment [8] is described as follows: Human pregnane X receptor (PXR) small molecule agonists, qHTS cell viability counter screen (AID 1346977). Further: nearly all actives have a fitted effect of over 50% in size. Further: potency means the concentration at half of the fitted maximal effect. Summed up: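 Readout is CellTiter-Fluor fluorescence from PXR-Luc HepG2 cells. Plated cells rested 5hr, then were treated with compounds for 24hr at 37C and 5% CO2, with reagent present during the last hour.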
A short description of experiment [9]: Caspase-3/7 induction in HepG2 cells by small molecules, qHTS assay (AID 1346978). Further: nearly all actives have a fitted effect of over 15% in size. The gist of the method:
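Caspase-3/7 induction was measured by Caspase-Glo 3/7 luminescence (30 min, room temperature) after a 17 hr compound exposure of wild-type HepG2 cells seeded at 2,000 per well and pre-incubated 5 hr.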

Experiment [10] in a line: Caspase-3/7 induction in CHO-K1 cells by small molecules, qHTS cell viability counter screen (AID 1346979). Further: nearly all actives have a fitted effect of over 35% in size. Further: potency means the concentration at half of the fitted maximal effect. The gist of the method: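 To flag cytotoxic compounds, treated CHO-K1 wild-type cells were given CellTiter-Fluor at 16hr and read fluorescently after 1hr at 37C; the caspase-3/7 luminescence was measured in these same wells.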

Values joined by “and” are separate entries in the source; they are usually repeats but may differ in a detail not shown here. Equal entries are not always repeated. Records with an inconclusive call do not appear. The source holds several records for some structures; these can differ, active in one and inactive in another. Active and inactive are the calls of the source. Unless noted, the call rests on the fitted dose curve; in most records, active means well fitted curve in the direction sought with a large enough effect in the repeat runs; inconclusive means weak or mixed curves; inactive means no such curve, though single readings can be large; an effect the other way counts as inactive or inconclusive.

Sequence of Thyrotropin-releasing hormone receptor (Homo sapiens) (P34981 whole entry, looked up): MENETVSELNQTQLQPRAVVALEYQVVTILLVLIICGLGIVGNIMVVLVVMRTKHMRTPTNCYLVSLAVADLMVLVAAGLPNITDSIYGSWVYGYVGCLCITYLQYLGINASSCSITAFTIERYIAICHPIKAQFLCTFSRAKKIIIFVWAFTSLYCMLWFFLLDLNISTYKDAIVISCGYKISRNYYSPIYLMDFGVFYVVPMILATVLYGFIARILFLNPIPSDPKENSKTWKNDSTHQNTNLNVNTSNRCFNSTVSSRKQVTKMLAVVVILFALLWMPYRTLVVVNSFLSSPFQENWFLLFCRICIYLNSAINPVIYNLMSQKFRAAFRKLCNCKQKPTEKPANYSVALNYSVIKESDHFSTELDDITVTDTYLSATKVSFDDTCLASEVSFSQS

Regarding `C=CCOC(Cn1ccnc1)c1ccc(Cl)cc1Cl` (stereo not given), the Potency in [1] is 24.4 µM (active) and 15.4 µM (active) and 11.9 µM (active); in experiment [2], 27.4 µM (active) and 21.7 µM (active) and 18.8 µM (active); in experiment [8], 48.6 µM (active); in experiment [10] it was 48.7 µM (active) and 38.6 µM (active). Further, the Potency entry in [3], in experiment [4], in experiment [5], in [6], in experiment [7] and in experiment [9] was “inactive” in each case.

On to `O=C(O)CC(O)(CC(=O)O)C(=O)O`, for which the Potency result in [1], in [2], in experiment [3], in experiment [4], in experiment [5] and in [6] was “inactive” throughout. Besides, the Potency entry in [7], in experiment [9] and in experiment [10] was “inactive” throughout.

Regarding `O=P1(N(CCCl)CCCl)NCCCO1` (stereo not given), the Potency result in experiment [1], in experiment [2], in [3], in experiment [4], in experiment [5] and in experiment [6] was “inactive” each time. The Potency entry in [7], in experiment [9] and in experiment [10] was “inactive” in each case.

On to `COc1ccccc1N`, for which the Potency result in experiment [1], in [2], in experiment [3], in [4], in experiment [5] and in experiment [6] was “inactive” each time. For the same compound, the Potency result in experiment [7], in experiment [9] and in experiment [10] was “inactive” each time.

For `N#CS`, the Potency entry in experiment [1], in [2], in [3], in experiment [4], in experiment [5] and in experiment [6] was “inactive” throughout. The Potency entry in experiment [7], in [9] and in [10] was “inactive” in each case.

Turning to `CCCC[n+]1ccccc1C`, the Potency result in [1], in experiment [2], in experiment [3], in experiment [4], in experiment [5] and in experiment [8] was “inactive” in each case. In addition, the Potency result in experiment [9] and in [10] was “inactive” throughout.

With `Nc1ccc(-c2ccc(N)cc2)cc1`, the Potency entry in experiment [1], in experiment [2], in experiment [3], in experiment [4], in experiment [5] and in experiment [6] was “inactive” throughout. For the same compound, the Potency entry in [7], in experiment [8], in [9] and in experiment [10] was “inactive” each time.

`CCC[N+]1(C)CCCC1`: the Potency result in experiment [1], in experiment [2], in experiment [3], in experiment [4], in experiment [5] and in experiment [9] was “inactive” throughout. In addition, the Potency entry in [10] is “inactive”.

`CCCC[n+]1cccc(C)c1`: the Potency entry in experiment [1], in experiment [2], in [3], in [4], in [5] and in [6] was “inactive” throughout. The Potency result in experiment [7], in [8], in [9] and in [10] was “inactive” each time.

Consider `O=c1[nH]c(=O)n(Cl)c(=O)n1Cl`, for which the Potency entry in [1], in experiment [2], in experiment [3], in [4], in experiment [5] and in [6] was “inactive” each time. Besides, the Potency result in experiment [7], in [9] and in experiment [10] was “inactive” throughout.

Consider `CCNc1nc(Cl)nc(NCC)n1`, for which the Potency result in experiment [1], in experiment [2], in experiment [3], in experiment [4], in experiment [5] and in experiment [6] was “inactive” in each case. For the same compound, the Potency entry in [7], in [8], in [9] and in [10] was “inactive” in each case.

Turning to `O=C(O)CCl`, the Potency result in experiment [1], in experiment [2], in [3], in experiment [4], in experiment [5] and in [6] was “inactive” each time. Also, the Potency entry in experiment [7], in [8], in experiment [9] and in experiment [10] was “inactive” each time.

In the case of `O=C(O)C(Cl)Cl`, the Potency result in experiment [1], in experiment [2], in experiment [3], in experiment [4], in experiment [5] and in experiment [6] was “inactive” throughout. In addition, the Potency entry in [7], in experiment [8], in experiment [9] and in [10] was “inactive” each time.

As for `COCC(=O)N(c1c(C)cccc1C)C(C)C(=O)OC` (stereo not given), the Potency entry in [1], in experiment [2], in experiment [3], in experiment [4], in [5] and in experiment [6] was “inactive” throughout. The Potency entry in experiment [7], in experiment [9] and in experiment [10] was “inactive” in each case.

As for `Cc1cc(Cl)ccc1N`, the Potency result in experiment [1], in experiment [2], in experiment [3], in experiment [4], in experiment [5] and in experiment [6] was “inactive” each time. In addition, the Potency entry in [7], in experiment [9] and in experiment [10] was “inactive” in each case.

On to `CCCn1cc[n+](C)c1`, for which the Potency result in experiment [1], in [2], in experiment [3], in experiment [4], in [5] and in experiment [6] was “inactive” throughout. In addition, the Potency entry in experiment [7], in [9] and in experiment [10] was “inactive” each time.

With `COP(=O)(OC)OC=C(Cl)Cl`, the Potency entry in [1], in experiment [2], in experiment [3], in [4], in experiment [5] and in experiment [6] was “inactive” in each case. Besides, the Potency entry in [7], in experiment [9] and in [10] was “inactive” throughout.

For the compound `Nc1ccccc1`, the Potency entry in experiment [1], in [2], in experiment [3], in experiment [4], in [5] and in experiment [6] was “inactive” in each case. The Potency result in experiment [7], in experiment [8], in experiment [9] and in experiment [10] was “inactive” throughout.

Turning to `COP(=O)(OC)C(O)C(Cl)(Cl)Cl` (stereo not given), the Potency entry in experiment [1], in experiment [2], in [3], in experiment [4], in experiment [5] and in [6] was “inactive” in each case. Moreover, the Potency result in experiment [7], in experiment [8], in experiment [9] and in [10] was “inactive” throughout.

Consider `CCCCCCCCCCCCOS(=O)(=O)O`, for which the Potency result in experiment [1], in experiment [3], in experiment [4], in experiment [5], in experiment [8] and in [9] was “inactive” in each case. The Potency result in experiment [10] was “inactive”. Besides, the Potency entry in experiment [2] was “inactive and 27.3 µM (active)”.

Regarding `CNC`, the Potency entry in [1], in experiment [2], in experiment [3], in [4], in experiment [5] and in [6] was “inactive” in each case. Moreover, the Potency entry in experiment [7], in [8], in [9] and in experiment [10] was “inactive” throughout.

On to `CCCC[n+]1ccccc1`, for which the Potency result in experiment [1], in [2], in experiment [3], in [4], in experiment [5] and in experiment [9] was “inactive” throughout. The Potency result in [10] is “inactive”.

As to `O=[N+]([O-])c1ccccc1O`, the Potency result in [1], in [2], in experiment [3], in experiment [4], in experiment [5] and in experiment [6] was “inactive” in each case. In addition, the Potency entry in [7], in experiment [8], in [9] and in experiment [10] was “inactive” each time.

`O=c1nc(O)n(Cl)c(=O)n1Cl`: the Potency result in [1], in [2], in experiment [3], in experiment [4], in experiment [5] and in [6] was “inactive” each time. The Potency entry in experiment [7], in [8], in experiment [9] and in [10] was “inactive” throughout.

Turning to `C1CCC(NC2CCCCC2)CC1`, the Potency entry in experiment [1], in [2], in [3], in [4], in experiment [5] and in experiment [6] was “inactive” each time. Besides, the Potency result in experiment [7], in [8], in [9] and in [10] was “inactive” each time.

As to `Nc1ccc(Cl)cc1`, the Potency result in [1], in experiment [2], in [3], in experiment [4], in [5] and in experiment [6] was “inactive” throughout. Also, the Potency result in experiment [7], in experiment [8], in [9] and in [10] was “inactive” each time.

Consider `O=C(O)C(Cl)(Cl)Cl`, for which the Potency result in [1], in [2], in experiment [3], in experiment [4], in experiment [5] and in experiment [6] was “inactive” in each case. The Potency entry in experiment [7], in experiment [9] and in experiment [10] was “inactive” each time.
